The AC50 is the midpoint of the concentration-response curve, whichever way the signal moves.

Active and inactive are the calls of the source. The calls were made as follows: active = hit-call score of the fitted dose curve at least 0.9, where 1 is the maximum; inactive = score below 0.9.

Read-out in assay [1]: Interleukin-1 alpha (IL1a), IL1A (gene 3552)
Description: BSK_LPS_IL1a: BioMAP Diversity Plus: LPS Assay for Interleukin-1 alpha (IL1a) Biomarker Activity (AID 2283080). The settings on record: primary human HUVEC with PBMC; actives raise or lower the signal. The method in brief: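 Readout is IL-1a level by ELISA, 24 h post-dose, fitted as gain or loss relative to DMSO. System: LPS-activated human primary co-culture of vascular endothelium and peripheral blood mononuclear cells, with parallel SRB total-protein cytotoxicity.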

Read-out in assay [2]: Monocyte Chemoattractant Protein-1 (MCP1), CCL2 (gene 6347)
As to the kind of experiment: BSK_LPS_MCP1: BioMAP Diversity Plus: LPS Assay for Monocyte Chemoattractant Protein-1 (MCP1) Biomarker Activity (AID 2283081).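 As to AC50: secreted MCP-1 protein quantified by ELISA in culture supernatant.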 The settings on record: primary human HUVEC with PBMC; actives raise or lower the signal. The method in brief: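 Secreted MCP-1 read by ELISA at 24 h post-dosing in an LPS-activated co-culture of endothelial cells with peripheral blood mononuclear cells. Fits run in both directions, DMSO as baseline; parallel SRB staining tracks overt cytotoxicity.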

Assay [3] in a line: BSK_LPS_PGE2: BioMAP Diversity Plus: LPS Assay for Prostaglandin E2 (PGE2) Biomarker Activity (AID 2283082). The settings on record: primary human HUVEC with PBMC; actives raise or lower the signal. The method in brief: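 HUVEC plus PBMC co-culture stimulated with LPS; secreted PGE2 quantified by ELISA 24 h after chemical dosing. Activity fitted bidirectionally against DMSO as negative control and baseline; parallel SRB total-protein staining served as cytotoxicity check.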

Read-out in assay [4]: Macrophage colony-stimulating factor (MCSF), CSF1 (gene 1435)
As to the kind of experiment: BSK_LPS_MCSF: BioMAP Diversity Plus: LPS Assay for Macrophage colony-stimulating factor (MCSF) Biomarker Activity (AID 2283083). The settings on record: primary human HUVEC with PBMC; actives raise or lower the signal. The method in brief:
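Bidirectional fitting against DMSO was applied to M-CSF levels read by ELISA at 24 h post-dose. The system pairs human umbilical vein endothelium with peripheral blood mononuclear cells; parallel SRB staining tracked cytotoxicity.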

Read-out in assay [5]: Tissue Factor, F3 (gene 2152)
Description: BSK_LPS_TissueFactor: BioMAP Diversity Plus: LPS Assay for Tissue Factor Biomarker Activity (AID 2283084). The settings on record: primary human HUVEC with PBMC; actives raise or lower the signal. The essentials: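 Compound was added to an endothelial cell/PBMC co-culture, and after 24 h tissue factor (CD142) was read by ELISA. Gain or loss of signal was fitted against a DMSO baseline, and parallel SRB staining (560 nm) tracked overt cytotoxicity.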

Read-out in assay [6]: Tumor necrosis factor (Homo sapiens) (UniProt P01375)
Description: BSK_LPS_TNFa: BioMAP Diversity Plus: LPS Assay for Tumour Necrosis Factor alpha (TNFa) Biomarker Activity (AID 2283085). The note with it: primary human HUVEC with PBMC; actives raise or lower the signal. The method in brief: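 Human umbilical vein endothelial cells co-cultured with PBMC were exposed to test chemical and TNFa measured by ELISA 24 h after dosing. Bidirectional curve fitting was done relative to DMSO as negative control and baseline.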

Read-out in assay [7]: Vascular cell adhesion molecule 1 (VCAM1), VCAM1 (gene 7412)
Description: BSK_LPS_VCAM1: BioMAP Diversity Plus: LPS Assay for Vascular cell adhesion molecule 1 (VCAM1) Biomarker Activity (AID 2283086). The note with it: primary human HUVEC with PBMC; actives raise or lower the signal. The essentials: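 Human umbilical vein endothelial cells co-cultured with peripheral blood mononuclear cells under LPS stimulation were exposed to test chemical for 24 h. VCAM-1 levels were then measured by ELISA, with bidirectional curve fitting relative to DMSO as negative control and baseline.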

Read-out in a further assay: CD38, CD38 (gene 952)
Description: BSK_SAg_CD38: BioMAP Diversity Plus: SAg Assay for CD38 Biomarker Activity (AID 2283087). The settings on record: primary human HUVEC with PBMC; actives raise or lower the signal. The essentials: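 Fluorescence ELISA of cell-surface CD38 served as the read-out, with either increase or decrease fitted against DMSO controls. Cells were a human umbilical vein endothelium plus PBMC co-culture under SEB/TSST-1 stimulation, measured 24 h after dosing.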

Read-out in a further assay: CD40, CD40 (gene 958)
Description: BSK_SAg_CD40: BioMAP Diversity Plus: SAg Assay for CD40 Biomarker Activity (AID 2283088). The settings on record: primary human HUVEC with PBMC; actives raise or lower the signal. The method in brief: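 CD40 is measured by fluorescence ELISA in an endothelial/PBMC primary human co-culture at 24 h post-dose. Fitting is bidirectional, DMSO baseline. Parallel SRB staining (560 nm) flags cytotoxicity.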

Read-out in a further assay: CD69, CD69 (gene 969)
As to the kind of experiment: BSK_SAg_CD69: BioMAP Diversity Plus: SAg Assay for CD69 Biomarker Activity (AID 2283089).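 As to AC50: cell surface CD69 protein quantified by ELISA with fluorescence detection.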 The note with it: primary human HUVEC with PBMC; actives raise or lower the signal. The essentials: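 ELISA, fluorescence read-out: CD69 on human umbilical vein endothelial cell + PBMC co-culture, 24 h post-dosing. Gain or loss of signal fitted bidirectionally against DMSO baseline.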

Read-out in assay [8]: Monocyte Chemoattractant Protein-1 (MCP1), CCL2 (gene 6347)
Description: BSK_SAg_MCP1: BioMAP Diversity Plus: SAg Assay for Monocyte Chemoattractant Protein-1 (MCP1) Biomarker Activity (AID 2283090). The note with it: primary human HUVEC with PBMC; actives raise or lower the signal. The method in brief:
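MCP-1 levels in the endothelial–PBMC SAg co-culture were quantified by ELISA at 24 h post-dosing; both increases and decreases versus DMSO scored. Cytotoxicity monitored by SRB total protein in parallel cultures.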

Read-out in assay [9]: E-selectin (Homo sapiens) (UniProt P16581)
As to the kind of experiment: BSK_SAg_Eselectin: BioMAP Diversity Plus: SAg Assay for Eselectin Biomarker Activity (AID 2283091). The note with it: primary human HUVEC with PBMC; actives raise or lower the signal. The method in brief: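 Cell-surface E-selectin is read by ELISA at 24 h in the SAg co-culture of HUVEC and PBMC. Curves are fitted in both directions relative to DMSO. Parallel SRB total-protein staining tracks overt toxicity.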

Read-out in assay [10]: Monokine induced gamma interferon (MIG), CXCL9 (gene 4283)
As to the kind of experiment: BSK_SAg_MIG: BioMAP Diversity Plus: SAg Assay for Monokine induced gamma interferon (MIG) Biomarker Activity (AID 2283092). The settings on record: primary human HUVEC with PBMC; actives raise or lower the signal. The method in brief:
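ELISA readout of MIG/CXCL9; primary human umbilical vein endothelial cells co-cultured with peripheral blood mononuclear cells; 24 h post-dose; gain/loss fit vs DMSO baseline.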

A short description of assay [11]: BSK_SAg_PBMCCytotoxicity: PBMC Cytotoxicity Assessment in the BioMAP Diversity Plus: SAg Assay (AID 2283093).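 Also: PBMC viability measured as Alamar Blue reduction fluorescence at 546/580 nm; fitted both ways against DMSO so a hit may be loss or gain of signal.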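 As to AC50: PBMC superantigen activated with SEB plus TSST-1 one hour after compound addition.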 The note with it: primary human HUVEC with PBMC. The method in brief: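 HUVEC/PBMC co-culture; PBMC exposed to chemical 1 h before SEB and TSST-1 activation (20 ng/mL each), incubated 90 h, then Alamar Blue 6 h, fluorescence 546/580 nm. Bidirectional fit versus DMSO baseline.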

Read-out in assay [12]: Interleukin-8 (IL8), CXCL8 (gene 3576)
As to the kind of experiment: BSK_SAg_IL8: BioMAP Diversity Plus: SAg Assay for Interleukin-8 (IL8) Biomarker Activity (AID 2283094). The note with it: primary human HUVEC with PBMC; actives raise or lower the signal. The method in brief:
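Human umbilical vein endothelial cells co-cultured with peripheral blood mononuclear cells; IL-8 measured by ELISA 24 h after chemical dosing. Bidirectional concentration-response fitting used DMSO as negative control and activity baseline.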

The nature of assay [13]: BSK_SAg_Proliferation: Cell Proliferation Assessment in the BioMAP Diversity Plus: SAg Assay (AID 2283095).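 Also: relative cell number as total protein by SRB absorbance in sub-confluent culture.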 The settings on record: primary human HUVEC with PBMC. The method in brief: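 Human umbilical vein endothelial cells co-cultured with peripheral blood mononuclear cells; total protein measured by sulforhodamine B staining (0.1% SRB after 10% TCA fixation), absorbance at 560 nm, at 96 h. Bidirectional fit against DMSO baseline.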

Assay [14] can be described thus: BSK_SAg_SRB: Viability Assessment in the BioMAP Diversity Plus: SAg Assay (AID 2283096).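 Also: cells read one day after compound addition; hits may be either gain or loss of signal compared with DMSO.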 The note with it: primary human HUVEC with PBMC. The method in brief:
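Human umbilical vein endothelial cells co-cultured with PBMC, read 24 h after compound dosing. Total protein measured by sulforhodamine B staining (0.1% SRB after 10% TCA fixation, absorbance 560 nm); bidirectional fit versus DMSO baseline.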

E-selectin (Homo sapiens), sequence (P16581 whole entry, looked up): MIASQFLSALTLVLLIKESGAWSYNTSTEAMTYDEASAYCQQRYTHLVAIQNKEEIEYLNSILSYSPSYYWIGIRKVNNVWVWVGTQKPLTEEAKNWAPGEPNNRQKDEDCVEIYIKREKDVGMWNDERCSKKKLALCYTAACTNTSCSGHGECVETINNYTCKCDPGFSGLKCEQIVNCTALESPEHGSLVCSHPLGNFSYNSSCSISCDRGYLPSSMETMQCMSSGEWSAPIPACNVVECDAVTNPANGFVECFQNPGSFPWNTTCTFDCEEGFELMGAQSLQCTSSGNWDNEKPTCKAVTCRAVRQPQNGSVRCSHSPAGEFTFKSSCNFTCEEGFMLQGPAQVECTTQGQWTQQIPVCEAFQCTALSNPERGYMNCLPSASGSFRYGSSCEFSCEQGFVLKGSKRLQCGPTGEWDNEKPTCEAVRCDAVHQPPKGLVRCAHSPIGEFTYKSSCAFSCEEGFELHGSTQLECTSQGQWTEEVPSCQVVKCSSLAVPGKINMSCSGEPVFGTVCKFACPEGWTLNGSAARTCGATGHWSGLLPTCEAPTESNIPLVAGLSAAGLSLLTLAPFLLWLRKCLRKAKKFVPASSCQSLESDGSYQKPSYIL
Tumor necrosis factor (Homo sapiens), sequence (P01375 whole entry, looked up): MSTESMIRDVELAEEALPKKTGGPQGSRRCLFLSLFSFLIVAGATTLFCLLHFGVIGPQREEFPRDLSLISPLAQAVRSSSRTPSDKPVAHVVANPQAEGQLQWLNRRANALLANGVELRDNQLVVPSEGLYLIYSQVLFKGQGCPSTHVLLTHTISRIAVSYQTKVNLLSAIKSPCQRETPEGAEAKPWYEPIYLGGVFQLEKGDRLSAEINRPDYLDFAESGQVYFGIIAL

Consider `Clc1cccc(C(Cl)(Cl)Cl)n1`, for which the outcome in assay [1], in assay [2], in assay [3], in assay [4], in assay [5] and in assay [6] was inactive. Also, the outcome was “inactive” in [7]; “inactive” with CD38, CD38 (gene 952); “inactive” with CD40, CD40 (gene 958); “inactive” in the assay with CD69, CD69 (gene 969); “inactive” in [8]; “inactive” in assay [9]. Also, the outcome in assay [10], in [11], in assay [12], in [13] and in assay [14] was inactive.
As for `Clc1nc(Cl)nc(Nc2ccccc2Cl)n1`, the result in [1], in assay [2], in assay [3], in assay [4], in assay [5] and in assay [6] was inactive. The outcome is “inactive” in [7]; “inactive” with CD38, CD38 (gene 952); “inactive” with CD40, CD40 (gene 958); “inactive” with CD69, CD69 (gene 969); “inactive” in assay [8]; “inactive” in assay [9]. Also, the outcome in assay [10], in [11], in assay [12], in assay [13] and in assay [14] was inactive.
Turning to `C=CCOC(=O)C(C)(C)OC(=O)c1cc(-n2c(=O)cc(C(F)(F)F)n(C)c2=O)ccc1Cl`, the outcome in assay [1], in assay [2], in assay [3], in [5], in assay [6] and in assay [7] was inactive. In addition, the result in [8], in assay [10], in [11], in [12], in assay [13] and in assay [14] was inactive. The AC50 in assay [4] is 13.9 µM (active); with CD38, CD38 (gene 952), 10.8 µM (active); in the assay with CD69, CD69 (gene 969), 6.29 µM (active); in assay [9], 31.1 µM (active).
Turning to `COP(=O)(OC)O/C(C)=C/C(=O)N(C)C`, the outcome in assay [1], in assay [2], in [4], in [5], in [6] and in assay [7] was inactive. Further, the outcome with CD38, CD38 (gene 952) was “inactive”; with CD40, CD40 (gene 958), “inactive”; in the assay with CD69, CD69 (gene 969) it was “inactive”; in assay [8], “inactive”; in assay [9] it was “inactive”; in assay [10], “inactive”. The outcome in assay [11], in assay [12], in assay [13] and in assay [14] was inactive. Moreover, the half-maximal activity concentration (AC50) in assay [3] was 17.3 µM (active).
Turning to `CSC(=O)c1c(C(F)F)nc(C(F)(F)F)c(C(=O)SC)c1CC(C)C`, the AC50 in [1] is 15.1 µM (active); in assay [4], 20 µM (active); with CD38, CD38 (gene 952) it was 20.8 µM (active); with CD40, CD40 (gene 958), 34 µM (active); in assay [8], 13.9 µM (active); in assay [9], 13.1 µM (active). The AC50 was 27.6 µM (active) in assay [11], 12.7 µM (active) in assay [12], 28.6 µM (active) in assay [13] and 14.6 µM (active) in [14]. The outcome in [2] is “inactive”; in assay [3], “inactive”; in [5], “inactive”; in [6] it was “inactive”; in assay [7], “inactive”; with CD69, CD69 (gene 969), “inactive”. The outcome in assay [10] was inactive.
On to `COC(=O)NS(=O)(=O)c1ccc(N)cc1`, for which the outcome in [1], in [2], in assay [3], in assay [4], in [5] and in [6] was inactive. The outcome is “inactive” in [7]; “inactive” with CD38, CD38 (gene 952); “inactive” with CD40, CD40 (gene 958); “inactive” in the assay with CD69, CD69 (gene 969); “inactive” in [8]; “inactive” in [9]. The outcome in assay [10], in assay [11], in assay [12], in assay [13] and in [14] was inactive.
For `CCCCOCN(C(=O)CCl)c1c(CC)cccc1CC`, the AC50 in [1] was 30.7 µM (active); in assay [2] it was 31.8 µM (active); in [4], 27 µM (active); in assay [5], 30.2 µM (active); in [6], 35.1 µM (active); in assay [7], 28.2 µM (active). The AC50 in the assay with CD38, CD38 (gene 952) is 29.4 µM (active); with CD40, CD40 (gene 958), 30.8 µM (active); in the assay with CD69, CD69 (gene 969) it was 18.3 µM (active); in [8], 28.5 µM (active); in assay [9], 18.9 µM (active); in assay [10] it was 33.9 µM (active). For the same compound, the AC50 in [11] is 33.2 µM (active); in assay [12], 31 µM (active); in assay [13], 22.2 µM (active); in assay [14], 28.6 µM (active). In addition, in assay [3], the outcome was inactive.

Source of the values: PubChem BioAssay (EPA / NIEHS).
